HT1080NT lethal: kills 2HG-producing HT-1080-NT fibrosarcoma cells; Potency, µM (doses to about 46.1 µM), for inactives: at the highest dose activity, negative = less viability, usual class: cytotoxic; HT-1080-NT fibrosarcoma viability, CellTiter-Glo ATP luminescence, 48 h; AID 686970; 360,000 tested, 1.6% active;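 further: NT is the 2HG producing partner of a matched IDH1 knockdown line; potency means the concentration at half of the fitted maximal effect; 0% = DMSO-treated cells and -100% = media-only wells without cells; nearly all actives have a fitted effect of over 55% in size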
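Fibrosarcoma NT cells, 750 per well in 5% FBS RPMI, were exposed to compound for 48 hours. Viability: CellTiter-Glo luminescence.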
IL-1B inflam inh: inhibitors of inflammasome signaling (IL-1 beta secretion). THP-1 LPS/ATP IL-1B secretion, AlphaLISA, 16 h; stronger effect = lower value. activity change, % at 57.5 µM. 360,000 tested, 4.7% active. AID 743279; in the data active means activity change below about -50%; inconclusive means mostly about -30% to -49%
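THP-1 cells pretreated 1 hr with compounds (up to 57.5 uM final), then stimulated with LPS (250 ng/mL final) plus ATP (1.25 mM final); secreted IL-1B measured by AlphaLISA after 16 hr, decreased signal indicating inhibition.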
TDP1 cell CPT: growth inhibition of DT40 Tdp1-/-;hTDP1 cells with camptothecin (screen for TDP1 inhibitors). Potency, µM (top dose mostly 46.2 µM), for the others: at the highest dose activity change, negative = growth inhibition, usual class: inhibitors. 420,000 tested, 12% active. chicken DT40 Tdp1-/-;hTDP1 cells + 20 nM CPT, ATP luminescence, 48 h; further: potency means the concentration at half of the fitted maximal effect; nearly all actives have a fitted effect of over 55% in size
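Chicken DT40 Tdp1-/- cells stably complemented with human TDP1 were seeded at 400 cells/well in medium containing 20 nM camptothecin, exposed to pin-transferred compounds, and grown at 37 °C for at least 48 hr. Viability was read as ATP luminescence.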
ELG1 DNA repair: inhibitors of ELG1-dependent DNA repair in HEK293T cells; HEK293T ELG1-luciferase reporter, luminescence, 16 h; DNA damage induced by 5-fluorouridine; Potency, µM (titrated, usually from 46.1 µM), without a hit: at the top dose activity change, negative = inhibition, usual class: inhibitors; 330,000 tested, 2.3% active; AID 504467; further: potency means the concentration at half of the fitted maximal effect; nearly all actives have a fitted effect of over 55% in size
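Step one: seed 2,000 cells per well. Step two: pin-transfer compound or DMSO alongside 5-fluorouridine. Step three: incubate 16 hr, 37 °C, 5% CO2. Step four: add ONE-Glo, wait 30 min, read luminescence.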
HT1080 IDH1KD tx: toxicity to HT-1080 IDH1 knockdown cells (counter line); HT-1080 IDH1 knockdown viability, ATP luminescence, 48 h; 360,000 tested, 2% active; Potency, µM (series often up to 46.1 µM), for inactives: at the top dose activity, negative = toxicity, usual class: cytotoxic; AID 686971;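 further: potency means the concentration at half of the fitted maximal effect; 0% = DMSO wells and -100% = cell-free medium wells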
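Luminescent ATP read-out (CellTiter-Glo, 10 min at room temperature) after 48 h compound exposure at 37 °C gave viability of IDH1-knockdown HT-1080 cells. Activity was normalised to DMSO and cell-free wells, then fitted as concentration-response curves.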
TDP1 cell noCPT: qHTS for Inhibitors of human tyrosyl-DNA phosphodiesterase 1 (TDP1): qHTS in cells in absence of CPT. DT40 Tdp1-/- hTDP1 cells, no CPT, ATP luminescence, 48 h. Potency, µM (top dose mostly 46.2 µM), for the others: at the highest dose activity change, negative = growth inhibition, usual class: inhibitors. 420,000 tested, 15% active; further: potency means the concentration at half of the fitted maximal effect; nearly all actives have a fitted effect of over 55% in size
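DT40 Tdp1-/-;hTDP1 cells, no CPT (DMSO vehicle only), 400 cells/well; compounds pin-transferred; ≥48 hr, 37 °C; CellTiter-Glo 30 min RT dark, luminescence read.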
Active calls of the source: *; [ ] = dose if it differs, or a comment. Only some compounds are listed: those with a hit (about 19% of all), similar ones and a draw of the others. Unless noted, the call rests on the fitted dose curve; in most records, active means well fitted curve in the direction sought with a large enough effect; inconclusive means small, poorly fitted or top-dose-only effect, or another doubt; inactive means no such curve, though single readings can be large; an effect the other way counts as inactive or inconclusive. Unless noted, on the % scale 0 is the no-effect control and ±100 the full control effect.

`CCCc1c(C(=O)Nc2ccc(OC)cc2)cnn1-c1ccccc1` gave HT1080NT lethal -7.1%, IL-1B inflam inh -5.9, TDP1 cell CPT -18.5%, ELG1 DNA repair inconclusive, HT1080 IDH1KD tx -0.7% and TDP1 cell noCPT inconclusive.
COc1ccc(NS(=O)(=O)c2ccc3c(c2)CCN3C(=O)CCC(=O)O)cc1Cl was read as TDP1 cell CPT 3.2% and TDP1 cell noCPT -6.4%.
CCC(=O)N(CCc1ccccc1)Cc1cc2cccc(C)c2[nH]c1=O was read as HT1080NT lethal 4.0%, IL-1B inflam inh -10.4, TDP1 cell CPT -16.9%, ELG1 DNA repair inconclusive, HT1080 IDH1KD tx 6.5% and TDP1 cell noCPT inconclusive.
`Nc1nonc1-n1nnc(C(=O)N/N=C/c2cccnc2)c1CSc1ccc(Cl)cc1` gave HT1080NT lethal -1.4%, IL-1B inflam inh 1.2, TDP1 cell CPT 23.1µM*, ELG1 DNA repair -7.7%, HT1080 IDH1KD tx -23.7% and TDP1 cell noCPT inconclusive.
Screening CN(Cc1ccccc1)c1ncnc2sccc12 returned HT1080NT lethal -26.9%, IL-1B inflam inh -3.0, TDP1 cell CPT inconclusive, ELG1 DNA repair -26.9%, HT1080 IDH1KD tx inconclusive and TDP1 cell noCPT 11.6µM*.
For O=[N+]([O-])c1cccnc1N1CCN(Cc2ccc3c(c2)OCO3)CC1 the results were HT1080NT lethal -6.4%, IL-1B inflam inh -15.8, TDP1 cell CPT inconclusive, ELG1 DNA repair 0.2%, HT1080 IDH1KD tx 1.3% and TDP1 cell noCPT -28.1%.
CC(OCC(O)CN(C)Cc1nc2ccccc2c(=O)[nH]1)c1ccc(Cl)cc1 (stereo unspecified) was read as HT1080NT lethal -10.4%, IL-1B inflam inh inconclusive, TDP1 cell CPT 18.4µM*, ELG1 DNA repair inconclusive, HT1080 IDH1KD tx inconclusive and TDP1 cell noCPT inconclusive.
`FC(F)(F)c1nc2ccccc2n2c(-c3ccc(Cl)cc3Cl)nnc12` gave HT1080NT lethal inconclusive, IL-1B inflam inh -4.0, TDP1 cell CPT 20.6µM*, ELG1 DNA repair -1.9%, HT1080 IDH1KD tx inconclusive and TDP1 cell noCPT 20.6µM*.
`OC(CBr)C[n+]1cc(Br)cc2ccccc21` (stereo unspecified) gave TDP1 cell CPT 7.08µM* and TDP1 cell noCPT 8.91µM*.
CCc1ccccc1N1C(=O)[C@@H]2Cc3ccccc3CN2C1=O was read as HT1080NT lethal 9.8%, IL-1B inflam inh 4.9, TDP1 cell CPT -13.7%, ELG1 DNA repair -6.5%, HT1080 IDH1KD tx 3.5% and TDP1 cell noCPT inconclusive.
`COc1ccc(-c2nnc(SCC(=O)c3ccc(O)cc3O)o2)cc1` gave HT1080NT lethal 18.9%, IL-1B inflam inh 32.8, TDP1 cell CPT -3.2%, ELG1 DNA repair inconclusive, HT1080 IDH1KD tx 10.3% and TDP1 cell noCPT -25.7%.
N#Cc1c(N2CCOCC2)nc(-c2ccco2)c2c1CCCC2 was read as HT1080NT lethal -5.1%, IL-1B inflam inh -77.6*, TDP1 cell CPT inconclusive, ELG1 DNA repair inconclusive, HT1080 IDH1KD tx -5.4% and TDP1 cell noCPT inconclusive.
For C(=C\c1c[nH]c2ccccc12)/c1ccnc2ccccc12 the results were TDP1 cell CPT inconclusive and TDP1 cell noCPT 20µM*.
`CC(=O)OCCNc1nc(-c2ccccc2)nc2ccccc12` gave HT1080NT lethal 6.2%, IL-1B inflam inh -12.4, TDP1 cell CPT inconclusive, ELG1 DNA repair 2.8%, HT1080 IDH1KD tx 7.3% and TDP1 cell noCPT -14.2%.
`COc1ccc(C(=O)NCCN2Cc3cc(C)ccc3OC(C)C2)c(OC)n1` (stereo unspecified) gave TDP1 cell CPT 7.8%[9.04 µM] and TDP1 cell noCPT -17.5%.
For COc1ccc(-c2nc3c(C#N)c[nH]n3c2NC2CCCCC2)cc1 the results were TDP1 cell CPT 16.4µM* and TDP1 cell noCPT 16.4µM*.
`CN1CCN(c2ncc3nc(-c4ccccc4)c(=O)n(Cc4ccc(F)cc4)c3n2)CC1` gave TDP1 cell CPT -11.7% and TDP1 cell noCPT -29.6%.
For Cc1ccccc1Cn1nc(C)c(NC(=O)C2(C)CC2(Cl)Cl)c1C (stereo unspecified) the results were HT1080NT lethal 0.8%, IL-1B inflam inh -1.0, TDP1 cell CPT -13.5%, ELG1 DNA repair -7.9%, HT1080 IDH1KD tx 0.6% and TDP1 cell noCPT -4.1%.
Screening CCc1ccc(-c2cc(C)no2)cc1S(=O)(=O)N1CCN(c2ccc(OC)cc2)CC1 returned HT1080NT lethal inconclusive, IL-1B inflam inh -1.8, TDP1 cell CPT 20.6µM*, ELG1 DNA repair -26.3%, HT1080 IDH1KD tx inconclusive and TDP1 cell noCPT inconclusive.
`CCOc1ccc(-c2cc(C(=O)NCCCn3ccnc3)c3ccccc3n2)cc1` gave HT1080NT lethal -5.5%, IL-1B inflam inh -5.1, TDP1 cell CPT inconclusive, ELG1 DNA repair 1.9%, HT1080 IDH1KD tx -8.0% and TDP1 cell noCPT inconclusive.
Screening O=C(Nc1nc(-c2cc3ccccc3o2)cs1)c1ccc(S(=O)(=O)N2CCCC2)cc1 returned HT1080NT lethal -21.0%, IL-1B inflam inh -7.3, TDP1 cell CPT 16.4µM*, ELG1 DNA repair inconclusive, HT1080 IDH1KD tx inconclusive and TDP1 cell noCPT 2.31µM*.
`COc1ccccc1NC(=O)c1c(NCc2ccc(C)o2)sc2c1CCCCC2` gave TDP1 cell CPT 5.8µM* and TDP1 cell noCPT 6.51µM*.
For Cc1ccccc1NC(=O)C1CCN(C(=O)N2CCOc3ccccc32)CC1 the results were HT1080NT lethal 0.2%, IL-1B inflam inh 0.8, TDP1 cell CPT -23.1%, ELG1 DNA repair -0.9%, HT1080 IDH1KD tx 7.4% and TDP1 cell noCPT -18.8%.
For CCOC(=O)COc1ccc(Br)cc1/C=C/c1[nH]c(=O)[nH]c(=O)c1[N+](=O)[O-] the results were HT1080NT lethal 18.4µM*, IL-1B inflam inh -63.2*, TDP1 cell CPT -3.4%, ELG1 DNA repair -10.3%, HT1080 IDH1KD tx inconclusive and TDP1 cell noCPT inconclusive.
Screening Cc1ccc(CCNC(=O)CSCc2ccc(F)cc2)cc1 returned HT1080NT lethal 1.8%, IL-1B inflam inh -12.4, TDP1 cell CPT 11.4%, ELG1 DNA repair -13.8%, HT1080 IDH1KD tx -1.9% and TDP1 cell noCPT 4.5%.

Bioassay records deposited in PubChem BioAssay by National Center for Advancing Translational Sciences (NCATS).
